Epigenetic mod: derepresses silenced GFP locus in mouse C127i cells; mouse C127i GFP locus derepression, cytometry, 30 h; Potency, µM (top dose mostly 46.1 µM); AID 597; actives 0.09% (n = 68,000)
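Derepression screen: silenced CMV-GFP reporter in murine C127i cells, 30 h compound incubation at 37 C, washed cells imaged by laser-scanning cytometer to enumerate GFP-expressing objects of 20 to 120 um.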
TSHR agonist: agonists of human thyroid stimulating hormone receptor. AID 926. HEK293-CNG-TSHR cells (CNG channel as cAMP sensor), membrane potential dye, cAMP. actives 0.48% (n = 73,000). P16473. Potency, µM (titrated, usually from 57.1 µM), usual class: activators; active = well fitted activation curve with a large enough effect in the main read-out, with a control signal flat, not every such curve was filed as active; inconclusive = small, poorly fitted or top-dose-only effect, or a change in a side signal; inactive = no such curve, though single readings can be large or run the other way; reference of the percent scale not stated here;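 also: the control signal comes from parental cells without the receptor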
Target sequence (P16473 whole entry, looked up): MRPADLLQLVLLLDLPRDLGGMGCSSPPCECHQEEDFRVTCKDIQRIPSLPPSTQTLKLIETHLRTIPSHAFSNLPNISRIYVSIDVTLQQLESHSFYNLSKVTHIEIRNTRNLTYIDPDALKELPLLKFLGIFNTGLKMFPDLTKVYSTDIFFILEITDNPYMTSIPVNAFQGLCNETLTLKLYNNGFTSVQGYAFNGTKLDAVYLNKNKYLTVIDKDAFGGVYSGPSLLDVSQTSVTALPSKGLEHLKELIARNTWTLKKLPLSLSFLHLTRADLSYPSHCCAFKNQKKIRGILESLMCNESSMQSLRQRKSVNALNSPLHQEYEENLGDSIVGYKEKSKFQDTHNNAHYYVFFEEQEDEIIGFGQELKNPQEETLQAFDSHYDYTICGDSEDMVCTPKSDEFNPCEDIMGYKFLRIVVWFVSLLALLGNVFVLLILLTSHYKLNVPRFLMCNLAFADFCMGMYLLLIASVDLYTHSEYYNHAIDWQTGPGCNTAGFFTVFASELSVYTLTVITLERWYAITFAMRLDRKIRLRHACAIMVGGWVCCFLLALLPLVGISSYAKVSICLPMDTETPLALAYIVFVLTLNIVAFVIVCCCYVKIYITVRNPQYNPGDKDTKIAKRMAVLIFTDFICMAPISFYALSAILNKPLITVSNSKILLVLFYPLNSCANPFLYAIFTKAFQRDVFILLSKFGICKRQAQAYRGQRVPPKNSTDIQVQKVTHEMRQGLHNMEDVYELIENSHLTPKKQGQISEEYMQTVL
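HEK 293 cells stably expressing TSHR and a modified CNG channel, with CNG-only parental cells as counterscreen, were preloaded 60 min at room temperature with membrane potential dye containing 100 uM RO 20-1724. Compound exposure was 30 min, and depolarization was read as fluorescence at 590 nm.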
HEK293 cAMP ctrl: counter-screen for TSHR agonists: cAMP increase in parental HEK293 | Potency, µM (top dose mostly 57.1 µM), actives largely listed as activators | parental HEK293 CNG cAMP sensor, membrane potential fluorescence | AID 938 | actives 2.5% (n = 73,000); also: nearly all actives have a fitted effect of over 55% in size
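Parental HEK 293 cells stably expressing a modified CNG channel (no TSHR) report cAMP rise as membrane depolarization. Membrane potential dye with 100 uM RO 20-1724 was loaded for 60 min at room temperature, then compound added for 30 min; fluorescence read at 590 nm.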
HBB splice mod: modulators of hemoglobin beta chain splicing | HBB splicing reporter cell assay, activation; EGFP reporter with mutant IVS2-654 intron; response scale: normalised to 500 nM splice-correcting PNA | Potency, µM (doses to about 46.1 µM), usual class: activators | actives 0.06% (n = 65,000)
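Compounds were applied for 2 days to HeLa EGFP-654 cells, 500/well in Optimem with 2% FCS. The reporter's EGFP is disrupted by mis-splicing of beta-globin intron IVS2-654. Readout: summed well GFP fluorescence from 488 nm laser scanning; reference was 500 nM antisense […] 654 PNA.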
Ub-GFP proteasome: proteasome inhibitors stabilizing ubiquitin-GFP reporter. Ubiquitin-GFP reporter cells, proteasome inhibition, GFP fluorescence; response scale: untreated = 0%, 10 µM MG-132 = 100%. Potency, µM (highest dose often 45.9 µM), most hits filed as activators. 67,000 tested, under 10 active. AID 526; active = well fitted activation curve with a large enough effect, not every such curve was filed as active; inconclusive = small, poorly fitted or top-dose-only effect, or another doubt; inactive = no such curve, though single readings can be large or run the other way
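GFP accumulation read-out: laser plate cytometry counting ubiquitin(G76V)-GFP-expressing U2OS cells after 4 hr compound exposure at 37 °C. Titrations spanned 46 uM to 2.9 nM; 0% = basal, 100% = 10 uM MG-132; concentration-response curves fitted.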
Hits are given with their value; [ ] = remark or other dose. The list is not random: actives were taken first. Their share in the collection is about 3%. Unless noted, calls follow the shape of the dose curve; as a rule, active = well fitted curve in the direction sought with a large enough effect; inconclusive = small, poorly fitted or top-dose-only effect, or another doubt; inactive = no such curve, though single readings can be large; an effect the other way counts as inactive or inconclusive.

Screening CCOC(=O)Cn1nnnc1C(CC)N(Cc1cc2c(C)cc(C)cc2[nH]c1=O)C1CCCC1 (stereo not given) returned Epigenetic mod inactive, TSHR agonist inactive, HEK293 cAMP ctrl inactive, HBB splice mod inactive and Ub-GFP proteasome inactive.
O=C(NCCCNCCCNC(=O)c1ccccn1)c1ccccn1 was read as Epigenetic mod inactive, TSHR agonist inactive, HEK293 cAMP ctrl inactive, HBB splice mod inactive and Ub-GFP proteasome inactive.
Screening CSCCC(NC(=O)c1ccccc1)c1nc(-c2ccccc2)no1 (stereo not given) returned Epigenetic mod inactive, TSHR agonist inconclusive, HEK293 cAMP ctrl 16µM, HBB splice mod inactive and Ub-GFP proteasome inactive.
`CCCn1c(=O)c2ccccc2n2c(SCCOc3ccc(Cl)cc3)nnc12` gave Epigenetic mod inactive, TSHR agonist inconclusive, HEK293 cAMP ctrl 25µM, HBB splice mod inactive and Ub-GFP proteasome inactive.
COc1cccc2cc(-c3nnc(SCC(=O)Nc4cc(C(F)(F)F)ccc4Cl)n3N)oc12 was read as Epigenetic mod inactive, TSHR agonist inconclusive, HEK293 cAMP ctrl 25µM, HBB splice mod inactive and Ub-GFP proteasome inactive.
For COC(=O)C/C=C\[C@@H](C)[C@@H](/C=N\OC[C@@H]1O[C@H](c2ccccc2)C=C[C@@H]1Oc1ccc(OC)cc1)NS(=O)(=O)c1ccc(C)cc1 the results were TSHR agonist inactive[11.4 µM], HEK293 cAMP ctrl inactive[11.4 µM] and HBB splice mod inactive[9.22 µM].
Screening O=C(c1cccc(F)c1)N1CCC2(CC1)CN(c1cccc(-c3ccccc3)c1)C2 returned Epigenetic mod inactive[9.22 µM], TSHR agonist inactive, HEK293 cAMP ctrl inactive, HBB splice mod inactive and Ub-GFP proteasome inactive.
Screening N#Cc1cc2c(nc1SCC(=O)Nc1nccs1)CCCCC2 returned Epigenetic mod inactive, TSHR agonist inconclusive, HEK293 cAMP ctrl 20µM, HBB splice mod inactive and Ub-GFP proteasome inactive.
`CN(C)C1CCN(C(=O)c2ccc(-n3c(=O)c(=O)[nH]c4ccccc43)cc2)C1` (stereo not given) gave TSHR agonist inactive and HEK293 cAMP ctrl inactive.
Cc1nc(NC(C)c2ccccc2)c2oc3ccccc3c2n1 (stereo not given) was read as Epigenetic mod inactive, TSHR agonist inconclusive, HEK293 cAMP ctrl 16µM, HBB splice mod inactive and Ub-GFP proteasome inactive.
`Cc1cccc(C)c1NC(=O)C(c1cccs1)N(Cc1ccco1)C(=O)Cn1nnc2ccccc21` (stereo not given) gave Epigenetic mod inactive, TSHR agonist inconclusive, HEK293 cAMP ctrl 16µM, HBB splice mod inactive and Ub-GFP proteasome inactive.
`Cc1nc2cnc(Oc3cccc(Cl)c3)nc2n(CCc2ccccc2)c1=O` gave Epigenetic mod inactive[9.22 µM], TSHR agonist inconclusive, HEK293 cAMP ctrl 3.16µM, HBB splice mod inactive and Ub-GFP proteasome inactive.
`NC(=O)CCn1nc(-c2ccccc2)c2ccccc2c1=O` gave Epigenetic mod inactive, TSHR agonist inactive, HEK293 cAMP ctrl inactive, HBB splice mod inactive and Ub-GFP proteasome inactive.
O=C(COc1ccc(Cl)cc1)Nc1nc(-c2cccs2)cs1 was read as Epigenetic mod inactive, TSHR agonist inconclusive, HEK293 cAMP ctrl 25µM, HBB splice mod inactive and Ub-GFP proteasome inactive.
Screening CCN1C(=O)[C@H]2[C@H]3[C@H](O)[C@H](O)C/C(=N/OCC(C)C)[C@@H]3CC[C@@H]2C1=O returned TSHR agonist inactive[11.4 µM], HEK293 cAMP ctrl inactive[11.4 µM] and HBB splice mod inactive[9.22 µM].
Screening O=C(c1ccccc1)c1ccccc1C(=O)N1CCCC1 returned Epigenetic mod inactive, TSHR agonist inactive, HEK293 cAMP ctrl inactive, HBB splice mod inactive and Ub-GFP proteasome inactive.
CC1=c2c(oc3cc(O)c(Nc4c(C)cc(O)cc4O)c(C)c23)=CC(=O)C1=Nc1c(C)cc(O)cc1O was read as Epigenetic mod inactive[9.22 µM], TSHR agonist inactive[11.4 µM], HEK293 cAMP ctrl inactive[11.4 µM], HBB splice mod inactive[9.22 µM] and Ub-GFP proteasome inactive[9.17 µM].
`COc1ccc(S(=O)(=O)N2CCC(C(=O)N3CCc4ccccc4C3)CC2)cc1` gave Epigenetic mod inactive, TSHR agonist inconclusive, HEK293 cAMP ctrl 31.6µM, HBB splice mod inactive and Ub-GFP proteasome inactive.
CCC1(C)Cc2ccccc2/C(=C/C(=O)N2CCCCC2)N1 (stereo not given) was read as Epigenetic mod inactive, TSHR agonist inconclusive, HEK293 cAMP ctrl 15.8µM and Ub-GFP proteasome inactive.
For O=C(c1cccc(F)c1)N1CCC2(CCCN(c3cccc(-c4ccccc4)c3)C2)CC1 the results were Epigenetic mod inactive[9.22 µM], TSHR agonist inconclusive, HEK293 cAMP ctrl 1.26µM, HBB splice mod inconclusive and Ub-GFP proteasome inactive.
Cc1nc2cnc(N3CCN(C)CC3)nc2n(CCc2ccccc2)c1=O was read as Epigenetic mod inactive[9.22 µM], TSHR agonist inconclusive, HEK293 cAMP ctrl inconclusive, HBB splice mod inactive and Ub-GFP proteasome inactive.
`C=C1CC[C@@H](O)C/C1=C/C=C1\CCC[C@]2(C)[C@@H]1CC[C@H]2[C@@H](C)CCCC(C)C` gave Epigenetic mod inactive[9.22 µM], TSHR agonist inactive, HEK293 cAMP ctrl inactive and Ub-GFP proteasome inactive.
O=C1CCCC=C1[C@H](CCc1ccccc1)OC(=O)c1ccc(Br)cc1 was read as TSHR agonist inactive[11.4 µM], HEK293 cAMP ctrl inactive[11.4 µM] and HBB splice mod inactive[9.22 µM].
For C[C@H]1C[C@@H]2[C@H]3CCC4=CC(=O)C=C[C@@]4(C)[C@]3(Cl)[C@@H](Cl)C[C@]2(C)[C@]1(O)C(=O)COP(=O)(O)O the results were Epigenetic mod inactive[9.22 µM], TSHR agonist inactive[11.4 µM], HEK293 cAMP ctrl inactive[11.4 µM], HBB splice mod inactive[9.22 µM] and Ub-GFP proteasome inactive[9.17 µM].
Screening CCOCCCn1c(C)nc2c(c1=O)c1nc3ccccc3nc1n2CCC1=CCCCC1 returned Epigenetic mod inactive, TSHR agonist inconclusive, HEK293 cAMP ctrl 20µM, HBB splice mod inactive and Ub-GFP proteasome inactive.
For O=[N+]([O-])c1ccc(S(=O)(=O)Cc2ccccc2)c2nonc12 the results were Epigenetic mod inactive[9.22 µM], TSHR agonist inactive[11.4 µM], HEK293 cAMP ctrl inactive[11.4 µM], HBB splice mod inactive[9.22 µM] and Ub-GFP proteasome inactive[9.17 µM].
For O=C(c1cc(C(F)(F)F)cc(C(F)(F)F)c1)N1CCC2(CC1)CCN(c1ccncc1)CC2 the results were Epigenetic mod inactive[9.22 µM], TSHR agonist inconclusive, HEK293 cAMP ctrl 3.16µM, HBB splice mod inactive and Ub-GFP proteasome inactive.
Screening CC(C)(C)NC(=O)NC(=O)COC(=O)COc1ccc2c(c1)CCC2 returned Epigenetic mod inactive, TSHR agonist inactive, HEK293 cAMP ctrl inactive, HBB splice mod inactive and Ub-GFP proteasome inactive.
`Cn1c(=O)c(-c2cc(F)cc(F)c2)nc2cnc(N3CCNCC3)nc21` gave Epigenetic mod inactive[9.22 µM], HEK293 cAMP ctrl inactive[0.457 µM], HBB splice mod inactive and Ub-GFP proteasome inactive.
Screening O=C(Cc1ccccc1)Nc1nc(-c2cccs2)cs1 returned Epigenetic mod inactive, TSHR agonist inactive, HEK293 cAMP ctrl inactive, HBB splice mod inactive and Ub-GFP proteasome inactive.
O=C1[C@@H]2[C@@H](C(=O)N1c1ccc(OCc3ccccc3)cc1)[C@@H]1c3ccccc3[C@@H]2[n+]2ccccc21 was read as Epigenetic mod inactive[9.22 µM], TSHR agonist inactive[11.4 µM], HEK293 cAMP ctrl inactive[11.4 µM], HBB splice mod inactive[9.22 µM] and Ub-GFP proteasome inactive[9.17 µM].
COc1ccc(-c2nc3cnc(OC)nc3n(C[C@H]3CCCO3)c2=O)cc1 was read as Epigenetic mod inactive[9.22 µM], TSHR agonist inconclusive, HEK293 cAMP ctrl 20µM, HBB splice mod inactive and Ub-GFP proteasome inactive.
Screening COC(=O)[C@H](NC(=O)c1cc(-c2ccccc2)nc2ccccc12)c1ccccc1 returned Epigenetic mod inactive, TSHR agonist inconclusive, HEK293 cAMP ctrl 13µM and Ub-GFP proteasome inactive.

High-throughput results (PubChem BioAssay)
